Assay outcomes deposited in PubChem BioAssay by National Center for Advancing Translational Sciences (NCATS).
NPC1 prom act = NPC1 promoter activation | AID 485313 | 320,000 tested, 2.4% active | Potency, µM (highest dose often 9.22 µM), actives largely listed as activators | Huh7 NPC1 promoter luciferase reporter, 24 h; further: nearly all actives have a fitted effect of over 60% in size
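Huh7 reporter cells (NPC1 promoter driving luciferase) are dosed with compound for 24 h at 37 °C, 5% CO2; luciferase detection reagent is then added and luminescence measured after 10 min at ambient temperature.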
Rab9 prom act = activates the Rab9 promoter. Huh7 Rab9 promoter-luciferase reporter, luminescence, 24 h. 320,000 tested, 2.8% active. Potency, µM (series often up to 9.22 µM), actives largely listed as activators; further: nearly all actives have a fitted effect of over 60% in size
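Using Huh7 cells stably transfected with Rab9 promoter–luciferase, compounds were incubated 24 h at 37 °C, 5% CO2; luciferase luminescence was read 10 min after reagent addition.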
Luc counter = Kinase-Glo luciferase inhibition (counter-screen); Q27757; Potency, µM (top dose mostly 38.3 µM), actives largely listed as inhibitors; AID 1379; Kinase-Glo luciferase, ATP luminescence, 8 min; 200,000 tested, 0.28% active; further: nearly all actives have a fitted effect of over 60% in size
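Kinase-Glo luciferase light output from ATP and luciferin was measured with 10 uM ATP, within the enzyme's linear range. Buffer: 50 mM imidazole pH 7.2, 50 mM KCl, 7 mM MgCl2, 0.01% Tween 20, 0.05% BSA; luminescence read after 8 min at ambient temperature.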
SMN2 splice enh = increases expression of the SMN2 splice variant; HEK293 SMN2-luciferase splicing reporter, luminescence, 30-36 h; Potency, µM (series often up to 46.1 µM), actives largely listed as activators; 210,000 tested, 2.8% active; AID 1458; further: nearly all actives have a fitted effect of over 55% in size
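qHTS luciferase splicing reporter: luminescence rises when SMN2 exon 7 is included in transfected HEK293 cells. Compound exposure lasted 30-36 h at 37C, with 4.5 mM final sodium butyrate as control, followed by a ONE-Glo read.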
FLuc modulator = inhibits or activates purified firefly luciferase, miR-21 counter-screen; Potency, µM (top dose mostly 57.5 µM), actives largely listed as inhibitors; purified FLuc, Km substrates, luminescence inhibition; AID 588342; 360,000 tested, 6.9% active; P08659; further: nearly all actives have a fitted effect of over 55% in size
Target sequence (P08659 whole entry, looked up): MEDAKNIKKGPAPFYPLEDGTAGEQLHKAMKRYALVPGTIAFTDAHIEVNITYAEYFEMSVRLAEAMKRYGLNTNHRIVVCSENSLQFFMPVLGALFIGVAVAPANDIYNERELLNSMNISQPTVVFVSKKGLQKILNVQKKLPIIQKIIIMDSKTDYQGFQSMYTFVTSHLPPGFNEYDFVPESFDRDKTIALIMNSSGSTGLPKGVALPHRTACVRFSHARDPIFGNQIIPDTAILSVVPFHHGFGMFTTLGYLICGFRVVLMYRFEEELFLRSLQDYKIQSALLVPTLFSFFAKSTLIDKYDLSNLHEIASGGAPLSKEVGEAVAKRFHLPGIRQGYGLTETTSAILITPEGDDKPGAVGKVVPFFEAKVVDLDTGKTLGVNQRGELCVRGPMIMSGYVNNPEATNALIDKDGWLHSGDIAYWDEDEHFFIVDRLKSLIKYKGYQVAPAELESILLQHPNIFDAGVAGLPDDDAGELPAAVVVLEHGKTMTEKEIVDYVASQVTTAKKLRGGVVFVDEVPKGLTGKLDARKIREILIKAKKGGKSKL
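Purified P. pyralis luciferase, 10 nM final, with Km-level 10 uM D-luciferin and 10 uM ATP in 50 mM Tris acetate pH 7.5, 10 mM Mg acetate, 0.01% Tween-20, 0.05% BSA; 6-point qHTS titration about 60 µM downward; luminescence read.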
Each line names hits and unclear results; the compound was inactive in the other large screens. The list is not random: actives were taken first. Their share in the collection is about 7.3%. The call rests on the fitted dose curve; in most records, active means well fitted curve in the direction sought with a large enough effect; inconclusive means small, poorly fitted or top-dose-only effect, or another doubt; inactive means no such curve, though single readings can be large; an effect the other way counts as inactive or inconclusive.

[ClH+][Cu][ClH+].[Cu].[OH2+]c1ccc2ccccc2c1CN1CCCCC1.[OH2+]c1ccc2ccccc2c1CN1CCCCC1	none (no result: NPC1 prom act, Rab9 prom act, FLuc modulator)
N#C[C@H](c1ccccc1)N1CCCN([C@@H](C#N)c2ccccc2)C1c1ccccc1O (stereo not given in full)	none (no result: NPC1 prom act, Rab9 prom act, FLuc modulator)
COc1ccc(OC)c(CCNC(=O)c2cc3c(=O)oc4ccc(C)cc4c3s2)c1	none (no result: NPC1 prom act, Rab9 prom act, Luc counter)
CC(C)COC(=O)c1ccc(NC(=O)C2C3CCC(C3)C2C(=O)O)cc1 (stereo not given)	NPC1 prom act 4µM, Rab9 prom act 1.1µM, FLuc modulator 17µM
CSc1ccccc1OCc1cc(C(=O)N2CCCC2c2nonc2C)no1 (stereo not given)	NPC1 prom act 2µM, Rab9 prom act 2.24µM, FLuc modulator 8.49µM (no result: Luc counter, SMN2 splice enh)
COc1ccccc1CC(=O)Nc1ccc(NC(=O)c2cccs2)cc1	none (no result: Luc counter, SMN2 splice enh)
COCCCNC(=O)CCC(=O)N1Cc2ccccc2Oc2ncccc21	none (no result: NPC1 prom act, Rab9 prom act, Luc counter, SMN2 splice enh)
CN(C)c1ccc(N/C=C/C(=O)c2ccco2)cc1	NPC1 prom act 3.5µM, Rab9 prom act 2.8µM, Luc counter 3.5µM, FLuc modulator 0.27µM (no result: SMN2 splice enh)
CCOC(=O)c1sc(NC(C)=O)cc1C	none
O=C(Oc1ccccc1)c1ccc(NC(=O)c2ccco2)cc1	FLuc modulator 2.7µM
CCN(CC)c1ccc(NC(=S)NC(=O)c2cccs2)cc1	NPC1 prom act inconclusive, Rab9 prom act 0.56µM, FLuc modulator 15µM (no result: SMN2 splice enh)
CCC1CSC(Nc2ccc(C(=O)/C=C/c3ccc(OC)c(OC)c3)cc2)=N1 (stereo not given)	FLuc modulator 24µM
O=C(NC1CCCCCC1)c1ccc(CN2CCOCC2)cc1	NPC1 prom act 3.2µM, Rab9 prom act 3.5µM, SMN2 splice enh inconclusive, FLuc modulator 17µM
Cc1c(C(=O)Nc2ccccn2)sc2nc3n(c(=O)c12)CCC3	NPC1 prom act 1.3µM, Rab9 prom act 0.89µM, FLuc modulator 9.5µM (no result: Luc counter, SMN2 splice enh)
COc1ccccc1-c1cc(C(=O)N2CCOCC2)no1	NPC1 prom act inconclusive, Rab9 prom act 2.2µM, FLuc modulator 13µM (no result: Luc counter, SMN2 splice enh)
Cc1cc(NCCCN2CCOCC2)n2nc(C)c(-c3ccccc3)c2n1	none
CCCCOC(=O)c1ccc(NC(=S)NC(=O)c2ccco2)cc1	none (no result: Luc counter, SMN2 splice enh)
CC(C)c1cc(C(=O)NC2CCCCC2)no1	NPC1 prom act inconclusive, Rab9 prom act inconclusive, SMN2 splice enh 11µM, FLuc modulator 17µM
COc1ccc(/C=C\c2nc(=O)c3ccccc3o2)cc1	NPC1 prom act inconclusive, Rab9 prom act inconclusive, FLuc modulator 3.8µM (no result: SMN2 splice enh)
CN(Cc1ccccc1)S(=O)(=O)c1ccc2[nH]cc(C(=O)NCC3CCCO3)c(=O)c2c1 (stereo not given)	NPC1 prom act 3.2µM, Rab9 prom act 2.8µM, FLuc modulator 11µM
Cc1cc(C(=O)NC2CCCCC2)on1	none (no result: Luc counter, SMN2 splice enh)
Cc1ccc(/C=C2/NC(=O)N(c3ccccc3)C2=O)o1	Rab9 prom act inconclusive, FLuc modulator inconclusive
CN1C(=O)/C(=C2\SC(N3CCCCCC3)=NC2=O)c2ccccc21	NPC1 prom act inconclusive, Rab9 prom act 3.55µM, FLuc modulator 2.69µM
O=C(Nc1ccccn1)c1cccnc1	none
Cn1c(C(=O)N/N=C/c2ccccc2)cc2ccccc21	NPC1 prom act inconclusive, Rab9 prom act 2.82µM, FLuc modulator 2.69µM (no result: Luc counter, SMN2 splice enh)
Cc1ccc(CNC(=O)Cn2ccn(-c3ccc(F)cc3)c(=O)c2=O)cc1	none (no result: NPC1 prom act, Rab9 prom act, Luc counter, SMN2 splice enh)
COc1ccccc1N1CCN(C(=O)c2oc3ccccc3c2N)CC1	none (no result: NPC1 prom act, Rab9 prom act, Luc counter)
COc1cc(NCc2ccc3nc(N)nc(N)c3c2C)cc(OC)c1OC	none (no result: NPC1 prom act, Rab9 prom act, SMN2 splice enh, FLuc modulator)
O=c1cc(-c2ccccc2)nc2nc(SCc3ccccc3)[nH]n12	FLuc modulator 26.9µM
Cc1nc2sc3c(c2c(=O)o1)CCCC3	none
Cc1ccc(NC(=O)CSc2nnc(C)n3c2cc2sccc23)c(C)c1	none (no result: NPC1 prom act, Rab9 prom act, Luc counter, SMN2 splice enh)
Cc1ccc(C)c(NC(=S)NNC(=O)c2csc3c2CCC(C)C3)c1 (stereo not given)	none
COc1ccc(/C(C)=N/Nc2nc3ccccc3n3cnnc23)cc1OC	FLuc modulator 11µM (no result: Luc counter, SMN2 splice enh)
O=C(COc1ccccc1)Nc1ccc(NC(=O)c2ccco2)cc1	none
COc1ccc(-c2cc3nnc(-c4ccccc4)nc3s2)cc1	Rab9 prom act inconclusive, SMN2 splice enh 0.708µM, FLuc modulator 0.169µM
COc1ccc(OCc2cc(C(=O)N3CCCC(O)C3)no2)c2ccccc12 (stereo not given)	NPC1 prom act inconclusive, Rab9 prom act inconclusive, FLuc modulator 12µM (no result: Luc counter, SMN2 splice enh)
COc1ccc(-c2ccc3ccccc3n2)cc1	NPC1 prom act 0.71µM, Rab9 prom act 0.4µM, Luc counter inconclusive, SMN2 splice enh 13µM, FLuc modulator 1.2µM
